Laboratory results as given in PubChem BioAssay AID1159580 (chemical genetic matrix, 2015).
Where “and” joins values, the source holds several entries; their conditions need not be identical. Equal values may be shown once. Among all 5,500 compounds or so, about 2,000 (36%) were called active. About 18% were inconclusive and are not listed. Cut-off read from the data, not from the text of the source: active = normalized growth mostly below about 0.91 (no sharp cut-off); inconclusive = no clear call, values can overlap the other calls; inactive = mostly above about 0.92. This is one part of the list.

Experiment: chemical genetic growth profiling, strain panel (AID 1159580);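 note: tested at 20 µM; growth read once vehicle control cultures reached saturation at 30 °C; 1 = growth at the plate median or of vehicle wells; lower values mean less growth of the strain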
Conditions: S. cerevisiae deletion strains, growth OD

Measured: normalized growth

CC(C)Nc1nc(Cl)nc(NC(C)C)n1
inactive: locus YAL013W, strain DEP1, hits give low values 1.01 | locus YAL021C, strain ccr4, hits give low values 1 | locus YAL026C, strain drs2, hits give low values 0.996 | locus YAL030W, strain snc1, hits give low values 0.998 | locus YBL061C, strain skt5, hits give low values 0.996 | locus YBR009C, strain hhf1, hits give low values 1 | locus YBR021W, strain FUR4, hits give low values 1.01 | locus YBR023C, strain chs3, hits give low values 0.992 | locus YBR171W, strain sec66, hits give low values 0.995 | locus YBR229C, strain ROT2, hits give low values 0.993 | locus YBR231C, strain swc5, hits give low values 0.996 | locus YBR279W, strain paf1, hits give low values 0.994 | locus YCL011C, strain gbp2, hits give low values 0.992 | locus YCL016C, strain dcc1, hits give low values 1 | locus YCL029C, strain bik1, hits give low values 1.01 | locus YCL061C, strain MRC1, hits give low values 0.987 | locus YCL069W, strain vba3, hits give low values 1.01 | locus YCR088W, strain abp1, hits give low values 0.992 | locus YDL005C, strain med2, hits give low values 0.998 | locus YDL035C, strain GPR1, hits give low values 1.01 | locus YDL040C, strain nat1, hits give low values 0.999 | locus YDL074C, strain BRE1, hits give low values 1.01 | locus YDL101C, strain DUN1, hits give low values 1.01 | locus YDL134C, strain PPH21, hits give low values 1.01 | locus YDL185W, strain tfp1, hits give low values 1.01 | locus YDL192W, strain arf1, hits give low values 1 | locus YDR001C, strain nth1, hits give low values 1 | locus YDR069C, strain doa4, hits give low values 1.01 | locus YDR101C, strain arx1, hits give low values 0.996 | locus YDR137W, strain rgp1, hits give low values 0.953 | locus YDR150W, strain NUM1, hits give low values 1 | locus YDR159W, strain sac3, hits give low values 1.03 | locus YDR162C, strain NBP2, hits give low values 1.01 | locus YDR195W, strain ref2 0.969 | locus YDR297W, strain sur2, hits give low values 1 | locus YDR318W, strain mcm21, hits give low values 1.02 | locus YDR334W, strain swr1, hits give low values 0.995 | locus YDR335W, strain msn5, hits give low values 1 | locus YDR388W, hits give low values 1.01 | locus YDR392W, strain spt3, hits give low values 0.996 | locus YDR502C, strain sam2, hits give low values 1.01 | locus YEL003W, strain gim4, hits give low values 1 | locus YEL037C, strain rad23, hits give low values 1.01 | locus YEL061C, strain CIN8 (second series), hits give low values 1 | locus YEL061C, strain CIN8, hits give low values 1.01 | locus YER015W, strain faa2, hits give low values 1 | locus YER016W, strain bim1, hits give low values 1 | locus YER110C, hits give low values 1.01 | locus YER111C, strain swi4, hits give low values 0.994 | locus YER155C, strain BEM2 (second series), hits give low values 0.992 | locus YER155C, strain BEM2, hits give low values 1.01 | locus YER167W, strain BCK2, hits give low values 1.01 | locus YFR010W, strain ubp6, hits give low values 1.01 | locus YGL078C, strain dbp3, hits give low values 1.02 | locus YGL086W, strain mad1, hits give low values 1.01 | locus YGL167C, strain pmr1, hits give low values 0.998 | locus YGL173C, strain kem1, hits give low values 0.996 | locus YGL227W, strain vid30, hits give low values 0.988 | locus YGL240W, strain doc1, hits give low values 0.99 | locus YGL248W, strain PDE1, hits give low values 1.01 | locus YGL253W, strain hxk2, hits give low values 0.999 | locus YGR078C, strain PAC10, hits give low values 0.997 | locus YGR135W, strain pre9, hits give low values 0.997 | locus YGR229C, strain SMI1, hits give low values 1 | locus YGR252W, strain gcn5, hits give low values 0.983 | locus YHR013C, strain ard1, hits give low values 1 | locus YHR027C, strain rpn1, hits give low values 0.994 | locus YHR030C, strain SLT2, hits give low values 0.979 | locus YHR079C, strain IRE1 (second series), hits give low values 1.02 | locus YHR079C, strain IRE1, hits give low values 0.978 | locus YHR094C, strain hxt1, hits give low values 1.01 | locus YHR129C, strain ARP1, hits give low values 1.01 | locus YHR142W, strain chs7, hits give low values 0.995 | locus YHR200W, strain rpn10, hits give low values 1.01 | locus YIL066C, strain RNR3, hits give low values 1.02 | locus YIL073C, strain SPO22, hits give low values 1.07 | locus YIL125W, strain kgd1, hits give low values 1 | locus YIR030C, strain dcg1, hits give low values 1.02 | locus YJL092W, strain hpr5, hits give low values 0.995 | locus YJL095W, strain BCK1 (second series), hits give low values 1 | locus YJL095W, strain BCK1, hits give low values 0.987 and 0.984 | locus YJL115W, strain asf1, hits give low values 0.986 | locus YJL129C, strain trk1, hits give low values 0.997 | locus YJL134W, strain LCB3, hits give low values 0.993 | locus YJL154C, strain vps35, hits give low values 1 | locus YJL164C, strain tpk1, hits give low values 1.01 | locus YJL166W, strain qcr8, hits give low values 1 | locus YJL168C, strain set2, hits give low values 1.01 | locus YJL187C, strain SWE1 (second series), hits give low values 1.01 | locus YJL187C, strain SWE1, hits give low values 1.01 | locus YJR043C, strain POL32, hits give low values 1.01 | locus YJR066W, strain TOR1, hits give low values 0.928
